In PMC6212790, “How bacterial xenogeneic silencer rok distinguishes foreign from self DNA in its resident genome”:
In all, about 33,000 sequences were measured (“e-score”: median about -0.038, highest 2% from about 0.33 on). The full list was thinned out, with the highest values kept by preference.

target: T1, GST-Rok-C97-191 (Bacillus subtilis subsp. subtilis str. …, UniProt O34857 97-191); assay: protein binding microarray; Rok is a gene silencer of Bacillus subtilis; high values mean tight binding; settings: protein: recombinant; tags: GST (pTH5325, pDEST15-Magic modified); dsDNA, one strand shown
T1 sequence: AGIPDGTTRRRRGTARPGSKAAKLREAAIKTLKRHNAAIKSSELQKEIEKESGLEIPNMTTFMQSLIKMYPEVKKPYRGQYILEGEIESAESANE
Procedure, shortened: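 Each has a 25-mer constant primer and a 35-mer variable part from a de Bruijn sequence of order 10, covering every non-palindromic 8-mer at least 32 times (palindromic 16). Preference for each 8-mer is given as a rank-based, unitless enrichment score (E-score). Its range runs from 0.5 (most favored) to −0.5 (most disfavored).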

Row | Sequence | binding signal [E-score]
1 | AGCATAAT | 0.369
2 | CGTCGCTC | -0.161
3 | AAGCGGGG | -0.141
4 | GCTCACTA | 0.0154
5 | ATGCCCAC | -0.129
6 | GAGCTGCC | 0.0253
7 | CAGATAGA | 0.16
8 | TACATCTA | 0.369
9 | AGGCACAT | -0.0618
10 | GATAATAA | 0.174
11 | TTAGTAAA | 0.21
12 | AAAATAGC | 0.21
13 | AAACTAAA | 0.296
14 | AATTTCTG | 0.128
15 | CAATCTAA | 0.232
16 | AAGCTACG | 0.0766
17 | ACGCATTA | 0.134
18 | ATCAACTG | 0.0687
19 | AAATAATA | 0.317
20 | GAAAAATA | 0.273
21 | AGATAGTA | 0.376
22 | CGTAAGTA | 0.16
23 | CGCAAATA | 0.178
24 | CTAACTAC | 0.348
25 | AACAACTA | 0.266

Row | Sequence | binding signal [E-score]
26 | ACAGTAGT | 0.258
27 | ATTTTGTA | 0.228
28 | GACCTAGC | -0.0362
29 | TACCATAA | 0.354
30 | AATGTACG | 0.155
31 | ACTACCAA | 0.257
32 | AAACAGTC | -0.0408
33 | AGATTCGA | 0.104
34 | CAGCAAGA | 0.159
35 | AGTATCTG | 0.198
36 | GCAGTATA | 0.224
37 | CAAATCTG | -0.15
38 | CTAAATAC | 0.287
39 | AGCTATTA | 0.315
40 | GGCTTGAA | -0.105
41 | AAGTTTAA | -0.0234
42 | AGAATGCA | 0.038
43 | ACGGCAAT | 0.0959
44 | CCGTAGCA | 0.075
45 | GTAAACTA | 0.364
46 | GAGAATGA | 0.00699
47 | CATGTAAA | 0.25
48 | ACTATCTA | 0.364
49 | CTACCTAG | 0.243
50 | ATTATTAC | 0.387

Row | Sequence | binding signal [E-score]
51 | CAACGGTA | 0.207
52 | CGTACTAG | 0.0424
53 | AATATTGT | 0.372
54 | AGACCTGC | -0.148
55 | GGCAAGTA | 0.0714
56 | CTGAACGC | -0.149
57 | ATAAGAAT | 0.215
58 | TAGTCACA | 0.123
59 | TAACAGTA | 0.342
60 | AGTCGTAC | 0.108
61 | AATAGAAA | 0.388
62 | ATACTCTC | 0.0157
63 | CTACCATA | 0.324
64 | GAGGTAGA | 0.334
65 | AAACTCTT | 0.063
66 | CATTTACA | 0.277
67 | GCAAACCA | -0.0828
68 | ATAGATAG | 0.267
69 | ATGGTAGA | 0.448
70 | GCAAACTA | 0.385
71 | ACAACCAA | 0.0769
72 | CCATATTA | 0.121
73 | AAGGCGCT | -0.115
74 | AACTAAAT | 0.379
75 | ACTACTCG | 0.159

Row | Sequence | binding signal [E-score]
76 | ACGAACTC | -0.0425
77 | ATTAACTG | 0.214
78 | GGAAAACA | -0.00212
79 | ACGAACTA | 0.311
80 | GTAACTAC | 0.417
81 | ATATATAC | 0.367
82 | ATAGATTA | 0.331
83 | GGAAAAAA | -0.0552
84 | ATGTCGCC | -0.0714
85 | GTCTACGA | -0.0769
86 | GCGAATAC | 0.0221
87 | CGTATATA | 0.258
88 | CCTTACCA | -0.0792
89 | TGCTGGAA | -0.107
90 | AACTACGA | 0.283
91 | TACAATAA | 0.108
92 | GTCTATCA | -0.0797
93 | AATTTACA | 0.331
94 | CACAAGTG | -0.00102
95 | TAGAACTA | 0.368
96 | TCTTAAAA | -0.0115
97 | AACTCATA | 0.0551
98 | ACAGCCGA | -0.00523
99 | ATATATGA | 0.329
100 | CTATCTTA | 0.227

Row | Sequence | binding signal [E-score]
101 | ATTAGTTA | 0.336
102 | GAGATATA | 0.301
103 | AAGTACAC | 0.275
104 | AGCATAAG | -0.133
105 | AATAAAAC | 0.228
106 | ATTCAATG | -0.0215
107 | ATATTTAG | 0.201
108 | ACCCACTG | -0.0641
109 | CGAAAATA | 0.204
110 | AAACCTTC | 0.0022
111 | CGTTTATC | 0.231
112 | AAGTGTCG | 0.0859
113 | TGTAGAAA | 0.35
114 | ATAGTTCG | 0.354
115 | GTAGCTGA | 0.279
116 | GAAATGCA | -0.0957
117 | ACTAGTAT | 0.409
118 | GGCAAAGA | -0.188
119 | CTCGGAGC | 0.0375
120 | ATTCATCA | 0.0772
121 | ATTACTAC | 0.407
122 | GTGAGATA | 0.0844
123 | GCAGATAC | -0.00726
124 | ATGAACTC | -0.191
125 | GTCACAAA | 0.0798

Row | Sequence | binding signal [E-score]
126 | TACAACTA | 0.338
127 | ACTAGATG | 0.317
128 | CAATATTA | 0.204
129 | GCGATGAA | -0.0177
130 | AGTATCTA | 0.351
131 | AAGAAGTG | 0.201
132 | ATACTAAT | 0.321
133 | TGACTAAA | 0.0396
134 | GCGGGGAA | -0.189
135 | CCTGGTTA | 0.0123
136 | CCTAATCA | 0.011
137 | GATCTACC | 0.35
138 | CGCTACTA | 0.326
139 | GATTCTAA | 0.086
140 | GATATAGA | 0.244
141 | ATATATAG | 0.379
142 | AGGGACCC | -0.173
143 | ACAAACTG | 0.0787
144 | GGGTAGTA | 0.3
145 | CTGGCCCC | -0.197
146 | CTATATGA | 0.0756
147 | ATAGGTAC | 0.257
148 | AAGGGTGC | -0.165
149 | TACTACGA | 0.291
150 | AGCTAATA | 0.366

Row | Sequence | binding signal [E-score]
151 | GACTTGGC | -0.0709
152 | AAATTGAT | 0.0406
153 | GTAGCTAC | 0.428
154 | AGCTACCT | 0.209
155 | ATCCAGCG | -0.106
156 | ACTACCCG | 0.0272
157 | CTAGTTAC | 0.38
158 | CGGAGAAC | 0.0827
159 | TACTTACA | 0.31
160 | ATATACAT | 0.288
161 | GTACGCCA | -0.0805
162 | CGCTTCAC | -0.177
163 | AACCTCAA | -0.0809
164 | CAATAGTA | 0.33
165 | TACAACAA | 0.353
166 | ACTAGAAA | 0.4
167 | AATATTGA | 0.22
168 | CAAAAGAG | -0.195
169 | AATGCCCT | 0.0279
170 | GACTCGTA | -0.148
171 | CATTCTAG | 0.202
172 | CAAAACTC | 0.162
173 | CTATATTA | 0.355
174 | ATCTACTA | 0.456
